Source: PubChem BioAssay (ICCB-Longwood Screening Facility, Harvard Medical School)
RVFV N-RNA inh – RVFV nucleocapsid-RNA interaction inhibition; AID 651828; RVFV N-RNA binding, fluorescence polarization; hits give low values; P21700; 20,000 tested, 0.1% active; % bound, % (concentration not given with the values); in the data active means % bound below about 75%
Target sequence (P21700 whole entry, looked up): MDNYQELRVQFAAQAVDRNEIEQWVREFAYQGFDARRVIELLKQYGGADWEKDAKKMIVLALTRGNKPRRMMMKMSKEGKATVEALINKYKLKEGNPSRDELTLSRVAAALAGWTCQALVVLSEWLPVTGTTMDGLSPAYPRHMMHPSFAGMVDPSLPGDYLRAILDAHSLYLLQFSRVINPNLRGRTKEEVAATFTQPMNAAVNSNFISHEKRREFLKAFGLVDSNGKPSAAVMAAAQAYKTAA
Of the large screens only hits and unclear results are named; the others gave an inactive call; ! = a repeat was not active. Shown is part of a subset that was picked to be rich in hits.

[O-]/[N+](Cc1ccccc1)=N\OCc1ccccc1	none
CCOC(=O)/C(C#N)=C\c1ccc(N2CCOCC2)cc1	none
Clc1ccc2c(c1)NNc1nncn1-2	none
C#CCn1c(=NC(=O)CSCC(=O)N2CCCC2)sc2ccccc21	none
NC(=S)Cc1ccc(CC(N)=S)o1	none
CCOC(=O)c1cc2c(N(C)C)nccc2nc1C(F)(F)F	none
Cc1ccccc1NS(=O)(=O)c1ccc(-n2cnnn2)cc1	none
O=S(=O)(Nc1ccc(F)cc1)c1cccc2cccnc12	none
OC1(CCC2(O)CCCC2)CCCC1	none
OCC(O)CN=Cc1c(O)[nH]c2ccccc12 (centres undefined)	none
NC(CO)C(=O)N/N=C/c1ccc(O)c(O)c1O (centres undefined)	RVFV N-RNA inh 50.6
NC(CO)C(=O)NNCc1ccc(O)c(O)c1O (centres undefined)	none
CCOC(=O)c1ccc(Oc2nc(NC(C)C)nc(NC(C)(C)C)n2)cc1	none
O=C(c1cccc(S(=O)(=O)Nc2ccccn2)c1)N1CCCc2ccccc21	none
O=C(c1ccc(Cl)s1)N1CCc2ccccc2C1	none
CCN=C1S/C(=C2\C(=O)N(C)c3ccccc32)C(=O)N1CC	none
O=C(CCCN1CCC(O)(c2ccc(Cl)cc2)CC1)c1ccc(F)cc1	none
CC(N/C=C1\C(=O)C2(C)CCC1C2(C)C)c1ccccc1 (centres undefined)	none
CN=c1nc(-c2ccccc2)n(-c2ccccc2)s1	RVFV N-RNA inh 49.7
CN1C(=O)C2C(c3ccccc3)NN(C)C2C1=O (centres undefined)	none
CC(=O)SCC(C)C(=O)Nc1ccccc1 (centres undefined)	none
CC(C)(C)NS(=O)(=O)c1ccc(Br)cc1	none
CCOC(=O)N1CCC(NCc2ccc(Br)cc2)CC1	none
CC(=O)Oc1cc2c(s1)CCN([C@H](C(=O)C1CC1)c1ccccc1F)C2	none
C=CCN=Cc1c(O)[nH]c2ccccc12	none
COC(=O)c1cc(OC(=O)c2ccccc2Br)n(C)n1	none
CCCCC(=O)C1C(=O)CC(c2ccccc2)CC1=O (centres undefined)	none
O=C1CCOc2ccc(Cl)cc21	none
C=CCSc1nnc(NC(=O)NC2CCCCC2)s1	none
Cc1ccc2nc(C(F)(F)F)cc(N3CCN(CCS(=O)(=O)c4ccccc4)CC3)c2c1	none
O=C(c1cc(F)cc2c1OCOC2)N1CCN(C2c3ccccc3-c3ccccc32)CC1	none
CN(C)CCN1C(c2ccccc2)=CC(=C2C(=O)N(C)C(=O)N(C)C2=O)C2=C1CCCC2	none
CN(C)c1ccc(/C=C(\C#N)S(=O)(=O)C(C)(C)C)c(F)c1C#N	none
COC(=O)Cc1c(C)c2ccc(OCC(=O)c3ccc(N4CCCC4)cc3)cc2oc1=O	none
O=C1c2cccc3c(Cl)ccc(c23)C(=O)N1c1ccccn1	none
Cn1c(C(=O)O)ccc1S(=O)(=O)N(Cc1ccccn1)Cc1ccccn1	none
Cc1ccc(C(CNC(=O)C(C)C)N2CCN(C)CC2)cc1 (centres undefined)	none
OCCN=Cc1[nH]c2ccccc2c1O	RVFV N-RNA inh 54.9
CN1C(=O)C(=CN2CCc3ccccc32)C(=O)N(C)C1=O	none
CN(C)Cn1c2ccccc2c2ccccc21	none
CCOC(=O)c1ccc(NC(=O)C(C)Sc2nc(O)c(NC(C)=O)c(=O)[nH]2)cc1 (centres undefined)	none
COCc1cc(C)nc(SCC(=O)N2CCOCC2)c1C#N	none
O=C(O)CSc1nnc2n1-c1ccc(Cl)cc1NN2	RVFV N-RNA inh 55.9
Brc1cnn(Cc2ccccc2)c1	none
CCCCN(CC)C(=O)c1cc(OC)c(OC)c(OC)c1	none
Cc1ccc(N2C(=O)c3cccc4c(N5CCN(C)CC5)ccc(c34)C2=O)c2cccnc12	RVFV N-RNA inh 54.7
CS(=O)(=O)c1nc2ccccc2n1Cc1cccc2ccccc12	none
O=C(CSc1ccccc1)N/N=C/c1ccccc1O	none
COC(=O)c1c(OC)ccc(NC=C(C#N)C#N)c1OC	none
O=C(O)c1ccc2c3c(cccc13)C(=O)N(c1ccccc1O)C2=O	none
CC1CCN(CCCC(=O)c2ccc(F)cc2)CC1	none
CCOc1ccc(OCCCn2cnc3ccccc3c2=O)cc1	none
Cc1onc(-c2ccc(Cl)cc2)c1-c1ccnc(SCC(=O)c2ccccc2)n1	none
O=C(NC(=O)c1csnn1)Nc1ccc(F)c(Cl)c1	none
CC[C@H]1OC(=O)[C@H](C)[C@@H](O[C@H]2C[C@@](C)(OC)[C@@H](O)[C@H](C)O2)[C@H](C)[C@@H](O[C@@H]2O[C@H](C)C[C@H](N(C)C)[C@H]2O)C(C)(O)C[C@@H](C)CN(C)[C@H](C)[C@@H](O)[C@]1(C)O (some centres undefined)	none
O=C(c1ccco1)N(Cc1ccccc1)c1nc2c(F)cc(F)cc2s1	none
NS(=O)(=O)c1ccc(CNC(=O)COc2ccc(Cl)cc2)cc1	none
O=c1c2c(N3CCOCC3)cc(N3CCOCC3)nc2n(-c2ccccc2)c(=O)n1-c1ccccc1	none
CC1(C)Cn2c(nnc2-c2ccccc2)S1	none
NC(=O)CSc1nc2ccc(Cl)cc2[nH]1	none
CCSc1nnc(-c2ccccc2)n1-c1ccccc1	none
Cc1ccc(N(C(=O)Nc2c(-c3c(Cl)cccc3Cl)noc2C)S(C)=O)cc1 (centres undefined)	none
O=C(CCCN1CCC2(CC1)C(=O)NCN2c1ccccc1)c1ccc(F)cc1	RVFV N-RNA inh 56.0!
COCCNC(=O)c1cc(Br)c(C)c(C)c1C	none
